Only a selection was taken, and hits are over-represented in it overall.
Tgondii IFNg = T. gondii growth inhibition under IFN-gamma | AID 1259416 | 3.8% of 69,000 active | activity change, negative = inhibition, % (concentration not given with the values) | Toxoplasma gondii growth in IFN-gamma-treated host cells; active compounds read low; in the data active = activity change below about -70%, passing the limit was not always enough;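 also: host cells are HeLa cells infected with Toxoplasma gondii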
* marks the source's active call; other numbers are inactive results; ! = a repeat was not active.

SMILES	Tgondii IFNg
O=C(Cn1cc(C(F)(F)F)ccc1=O)N1C[C@@H]2[C@@H]3CC[C@@H](C3)[C@@H]2C1	68
CCN1c2cc(C)ccc2-n2cccc2C12CCN(C(=O)Nc1ccc(OC)c(OC)c1)CC2	-31
CCCC(=O)Nc1ccc(-n2ccnc2-c2nccn2C)cc1OC	-5
CC(=O)N1CCCC(CNC(=O)Nc2nnc(-c3cccs3)s2)C1 (stereo not given)	18
Cc1ccc(C(=O)Nc2ccc(-c3nc(Cn4cccn4)c(C)o3)cc2)cc1F	23
CC1CCN(C(=O)c2nc(-c3ccc(Cl)cc3)n3c2CCCCC3)CC1	22
CCSc1nc(CC(=O)NCCc2sccc2C)cs1	47
CN(CCc1cn[nH]c1)C(=O)c1coc(COc2cccc(F)c2F)n1	5
CC(C)N=c1cc2n(-c3ccc(Cl)cc3)c3ccccc3nc-2cc1Nc1ccc(Cl)cc1	-71*!
O=C(NCCC1=CCCCC1)c1nc(Nc2ccccc2)c2ccccc2n1	-76*
Nc1nccc2c1ncn2[C@@H]1O[C@H](CO)C(O)C1O (stereo not given in full)	-3
CCN(CC)S(=O)(=O)c1ccc2c(c1)cc(C(=O)NCCC(C)N1CCCC1)n2C (stereo not given)	-36
O=C(Nc1cnn(Cc2ccccc2F)c1)c1ccc(N2CCCCC2)cc1	-95*
CCc1ccccc1NC(=O)c1c(O)c2cccnc2n(-c2ccc(F)cc2)c1=O	-79*
CC1=C(C(=O)NCCCN2CCCC(C)C2)C2(CCN(S(C)(=O)=O)CC2)OC1=O (stereo not given)	21
COc1cc2c(cc1OC)C(Nc1ccc(I)cc1)=NC1(CCCC1)C2	-98*
CCOc1ccc(CNCc2cccs2)cc1OCC	3
Cc1nc2c(c3c1[nH]c1ccccc13)C(=O)CC(C)(C)C2	-15
O=C1CSCC(=O)N1c1cccc2ccccc12	1
C[C@@H]1CCCCO[C@H](CN(C)S(=O)(=O)c2ccc(Cl)cc2)[C@@H](C)CN([C@@H](C)CO)C(=O)c2cc(NC(=O)Nc3ccc(C(F)(F)F)cc3)ccc2O1	-20
Cc1nccnc1-c1ccnn1C(=O)Nc1cc(Cl)cc(Cl)c1	-82*
CC1CCN(S(=O)(=O)c2ccc3c(c2)CCC(=O)N3CC(=O)Nc2cccc(F)c2)CC1	-11
CC1CCN(S(=O)(=O)c2ccc3c(c2)CCC(=O)N3CC(=O)Nc2ccc(F)cc2)CC1	-24
COc1ccc(O)c(-c2nc3c(C(C)(C)C)cc(C(C)(C)C)c(O)c3o2)c1	-119*
C[C@]12CC[C@@H]3c4cc(O)c(O)cc4CC[C@H]3[C@@H]1CC[C@@H]2O	-67
SMILES	Tgondii IFNg
CN1C(=O)c2cc(NC(=O)c3ccc4c(c3)OCO4)ccc2OC[C@H]2O[C@@H](CC(=O)O)CC[C@@H]21	7
O=C(Cn1ncc2c(N3CCCCC3)ncnc21)Nc1ccc(F)cc1F	23
COC(=O)C1=C(C)NC(C)=C(C(=O)OCCN2CCN(C(c3ccccc3)c3ccccc3)CC2)C1c1cccc([N+](=O)[O-])c1 (stereo not given)	-84*!
CCn1c(CCNC(=O)Cc2c(F)cccc2Cl)nnc1SC	-3
Cc1ccccc1-c1nc(Cn2c(=O)cc(C(=O)N3CCCCC3)c3ccccc32)c(C)o1	4
c1ccc(CN2CCC(Cn3cnnc3)C2)cc1 (stereo not given)	1
COc1ncc(C(=O)Nc2ccc(N3CCCC3)c(F)c2)cn1	45
Cc1cc(C)c2c(N3CCCCC3)nc(C(=O)N3CCC(N4CCCCC4)CC3)nc2n1	116
Clc1ccc(-c2nnc(-c3nc(NCc4ccccc4)c4ccccc4n3)o2)cc1	137
COc1cc2c(cc1OC)C(c1sc3ccccc3c1Cl)=NCC2	-113*
Cc1nn(CC(=O)NC(Cc2cc(=O)[nH]c(-c3ccccn3)n2)c2ccccc2)c(C)c1C (stereo not given)	5
O=C(NCc1ccccc1)c1c(O)c2cccnc2n(-c2ccccc2)c1=O	5
Cc1ccc(-c2noc(-c3c(O)c4ccc(F)cc4n(C)c3=O)n2)cc1C	88
Cc1ccc(Nc2nc(C(=O)NC3CCCCCC3)nc3ccccc23)cc1	-75*
COc1ccc(C(=O)/C=C2/c3ccccc3CC(C)(C)N2C)cc1	-63
Cc1ccc(-c2ccccc2NC(=O)C2CC2)cc1F	1
COC(=O)[C@H](Cc1ccccc1)NC(=O)[C@@H](N)CC(=O)O	16
Cc1nc2n(n1)CCN(C(=O)c1ccc(S(=O)(=O)N3CCOCC3)cc1)C2	-1
O=C(CSc1cccs1)NCCSCc1ccco1	56
COc1ccc(CN(C)C(=O)c2cnc(-c3ccccc3)nc2)cc1	-8
CN(C)CC/C=C1/c2ccccc2COc2ccccc21	16
CSc1cccc(NC(=O)c2nc(Nc3ccccc3)c3ccccc3n2)c1	-5
C=CCN(CC=C)C(=O)CN1CCC[C@H]1CO	13
Cc1ccccc1-c1nc(CN(C)S(=O)(=O)c2ccccc2)c(C)o1	-1
C/C(=N\NC(=S)N1CCC1)c1ccccn1	-80*
SMILES	Tgondii IFNg
COc1ccc2c(c1)c(CC(=O)N1CCOCC1)c(C)n2C(=O)c1ccc(Cl)cc1	-1
CN(C)c1cccc(C(=O)N2CCc3c([nH]c4ccccc34)C2c2ccc(F)cc2)c1 (stereo not given)	-94*
CC(C)Oc1cc(CCC(=O)NC2CC(C)(C)Cc3nc(-c4ccncc4)ncc32)on1 (stereo not given)	-26
CN(C)CC/C=C1\c2ccccc2Sc2ccc(Cl)cc21	-77*!
CCn1c(-c2cc(NC(=O)c3cccnc3)n[nH]2)cc2ccc(OC)cc21	-30
O=C(Cn1ncc2c(N3CCCCCC3)ncnc21)NCc1cc(F)cc(F)c1	58
Clc1ccccc1-c1nc(NCCCN2CCN(c3ccccc3)CC2)c2ccccc2n1	-46
COc1cccc(Cl)c1-c1cc(C)cnc1N	1
CO[C@@H]1CN(C)C(=O)c2ccc(NC(=O)c3nc4ccccc4s3)cc2OC[C@@H](C)N(Cc2cccnc2)C[C@@H]1C	-112*
Cc1cccc(CN2CCCC3(CCN(C(=O)c4cccn4C)C3)C2)n1 (stereo not given)	-22
CC(C)N(C)Cc1cnc2n1CCN(C(=O)NC1CCCC1)C2C (stereo not given)	3
CCOc1ccc(-c2nc(CN3C(=O)C(O)(c4ccccc4)c4ccccc43)c(C)o2)cc1 (stereo not given)	9
COCc1c(C(=O)N2CCc3c(ncnc3N3CCOCC3)C2)noc1C	2
COc1ccc(-n2nc3ccc(NC(=S)NC(=O)c4cccs4)cc3n2)cc1	32
CCn1ccnc1CC1COc2ccccc2O1 (stereo not given)	-18
COc1c(O[C@@H]2O[C@H](CO)[C@@H](O)[C@H](O)[C@H]2O)cc2c(c1OC)-c1ccc(SC)c(=O)cc1[C@@H](NC(C)=O)CC2	12
Cc1ccc(-c2nc(Cn3nnc(C(=O)NCc4ccc(Br)cc4)c3C)c(C)o2)cc1	-68
Cc1ccc(F)cc1NC(=O)c1c(O)c2cccnc2n(-c2cccc(F)c2)c1=O	-27
CCN1C(=O)CCc2cc(NS(=O)(=O)c3cc(F)ccc3F)ccc21	53
COc1ccc(S(=O)(=O)Nc2ccc3c(c2)C(=O)N([C@@H](C)CO)C[C@@H](C)[C@@H](CN(C)Cc2ccc(C(F)(F)F)cc2)OCCCC[C@H](C)O3)cc1	-120*
Cc1nc(CC(=O)N2CCCC2c2nc(N(C)C)ncc2-c2ccc(Cl)cc2)cs1 (stereo not given)	-61
Cc1ccc(OCC(=O)NCCc2sc(-c3ccc(F)cc3)nc2C)cc1	-24
Cc1ccc2c(C)c(C(=O)N3CCCN(c4ncccn4)CC3)oc2c1	11
CC(=O)c1[nH]c(C)c(C(=O)N2CCc3nc(C)n(C)c(=O)c3CC2)c1C	-5
Cc1cccc(C)c1NC(=O)C(=O)NCCc1sc(-c2ccccc2)nc1C	-30
CCCC(=O)N1CCc2c([nH]c3ccccc23)C1c1ccccc1 (stereo not given)	259
O=C1C2CCCCC2C(=O)N1c1ccc(OS(=O)(=O)c2ccccc2)cc1 (stereo not given)	-26
CCc1ccc(S(=O)(=O)N2CCC3(CCCN(C)C3=O)C2)cc1 (stereo not given)	1

Compound activity deposited in PubChem by Broad Institute.
